# Reference: PubChem BioAssay AID588590 (National Center for Advancing Translational Sciences (NCATS), 2011)
# The whole screen tested about 390,000 compounds, of which about 4,000 (1%) were called active. Another 7% or so got no clear call; they are omitted. This is one part of a sample in which actives are shown more often than they occur. Calls come from the whole dose curve; as a rule, active = well fitted inhibition curve with a large enough effect; inconclusive = small, poorly fitted or top-dose-only effect, or another doubt; inactive = no such curve, though single readings can be large or run the other way.
# Target: DNA polymerase iota (Homo sapiens) (UniProt Q9UNA4)
# Test: qHTS for Inhibitors of Polymerase Iota
# Conditions: Pol iota fluorescent replication assay, 10 min; series mostly up to 115 µM; activity, negative = inhibition: at the top concentration
# Source text: DNA polymerases, such as Pol iota, are specifically involved in DNA repair. Pol iota specifically plays an important role in translesion synthesis, where the normal high-fidelity DNA polymerases cannot proceed and DNA synthesis stalls. […] Thus, while pol eta's (and most likely iota's) normal function is to protect humans against the deleterious consequences of DNA damage, under certain conditions they can have deleterious effects on human health. As a consequence, we propose to utilize a high throughput replication assay to identify small molecule inhibitors of pol iota.
# In a collaboration between the National Institute of Child Health & Human Development (NICHD) and NIH Chemical Genomics Center, a high-throughput, fluorescent screen was developed to screen the NIH Molecular Libraries Small Molecule Repository (MLSMR). This screen is used to identify inhibitors of pol iota.
# NIH Chemical Genomics Center [NCGC]
# NIH Molecular Libraries Probe Centers Network [MLPCN]
# Assay Submitter (PI): Roger Woodgate, NICHD)
# Three microliters of reagents (buffer in column 3 and 4 as negative control and 10 nM Pol iota in columns 1, 2, and 5-48) will be dispensed into 1,536-well black solid-bottomed plate. Compounds (23 nL) will be transferred via Kalypsys pin tool equipped with 1536-pin array. The plates will then be incubated for 15 min at room temperature, and 1 µL substrate (50 nM final concentration) will be added to start the reaction and kinetically read twice at 0 min and 10 min on the Viewlux reader.
# Potency is the fitted concentration of half-maximal effect.
# Sequence of DNA polymerase iota (Homo sapiens) (Q9UNA4 whole entry, looked up): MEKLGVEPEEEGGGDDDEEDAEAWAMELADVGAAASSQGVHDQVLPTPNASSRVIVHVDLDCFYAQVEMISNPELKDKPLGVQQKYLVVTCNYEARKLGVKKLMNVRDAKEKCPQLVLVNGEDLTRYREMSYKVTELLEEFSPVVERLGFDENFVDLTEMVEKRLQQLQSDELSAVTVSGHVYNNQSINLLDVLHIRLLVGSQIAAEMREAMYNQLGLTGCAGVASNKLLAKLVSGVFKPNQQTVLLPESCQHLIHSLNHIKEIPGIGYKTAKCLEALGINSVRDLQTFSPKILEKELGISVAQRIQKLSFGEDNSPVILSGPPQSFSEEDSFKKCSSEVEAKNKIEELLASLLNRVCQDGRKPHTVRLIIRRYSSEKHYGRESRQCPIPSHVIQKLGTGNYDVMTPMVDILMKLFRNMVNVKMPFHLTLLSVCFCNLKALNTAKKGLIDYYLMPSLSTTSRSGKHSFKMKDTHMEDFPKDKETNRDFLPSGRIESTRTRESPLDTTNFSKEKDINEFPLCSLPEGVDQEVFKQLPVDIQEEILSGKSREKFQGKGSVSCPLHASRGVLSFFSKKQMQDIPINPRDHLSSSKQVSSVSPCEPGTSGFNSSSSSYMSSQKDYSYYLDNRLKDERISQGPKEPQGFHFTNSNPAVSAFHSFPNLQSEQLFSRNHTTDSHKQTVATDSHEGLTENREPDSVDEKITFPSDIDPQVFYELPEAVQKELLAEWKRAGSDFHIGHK
SMILES,"activity, negative = inhibition",Potency
Cc1nnc(SCC(=O)Nc2ccc(S(=O)(=O)Nc3ccc(Cl)nn3)cc2)s1,–,28.2 µM (active)
O=C(CN1C(=O)c2cccc3cccc(c23)C1=O)N1CCCCC1,27.2% (inactive),–
Cc1ccc(S(=O)(=O)c2nc(-c3ccco3)oc2SCC(=O)Nc2ccc(F)cc2)cc1,-29.2% (inactive),–
O=C(O)c1cccnc1NC1CCCC1,–,89.1 µM (active)
CN(C)NC(=O)C(NC(=O)c1ccc(N)cc1)C12CC3CC(CC(C3)C1)C2 (configuration not stated),–,35.5 µM (active)
Cc1ccc(CNC(=O)CSC2=Nc3ccccc3C3=NC(C)C(=O)N23)cc1 (configuration not stated),-0.464% (inactive),–
O=C(c1ccc2c(c1)N(Cc1ccccc1)C(=O)c1ccccc1S2(=O)=O)N1CCCC1,10.1% (inactive),–
COc1cccc2c1C(=O)c1c(O)c3c(c(O)c1C2=O)CC(O)(C(C)=NNC(=O)c1ccc(Cl)c(Cl)c1)CC3OC1CC(N)C(O)C(C)O1 (configuration not stated),–,50.1 µM (active)
O=C(Cn1c(=O)n(-c2ccc(F)cc2)c(=O)c2sc3ccccc3c21)NC1CCCC1,-2.5% (inactive),–
Cc1ccc(OCCSc2nc(C)c(Cc3ccccc3)c(=O)[nH]2)cc1,14.1% (inactive),–
O=C(COC(=O)CCc1ccc(S(=O)(=O)N2CCOCC2)cc1)Nc1cccc(Cl)c1,108% (inactive),–
CC1CCCN(S(=O)(=O)c2ccc3[nH]c(=O)cc(C(=O)NCCc4ccc(Cl)cc4)c3c2)C1 (configuration not stated),4.12% (inactive),–
COC(=O)c1ccccc1NS(=O)(=O)c1ccc2c(c1)CCCN2C(C)=O,-5.29% (inactive),–
C/C(=N\Nc1ccccc1)c1cccs1,14.5% (inactive),–
CC1CCC(N2CC(=O)N(CCC3=CCCCC3)C(c3ccc(F)cc3)C2=O)CC1 (configuration not stated),-7.19% (inactive),–
CC(C)(C)c1ccc(C(=O)C[N+]2(C)CCCc3ccccc32)cc1 (configuration not stated),–,79.4 µM (active)
COc1ccc(C2Sc3ccccc3NC3=C2C(=O)c2ccccc23)c(OC)c1OC (configuration not stated),19.2% (inactive),–
CCOc1ccc(/C=C(\C#N)c2nc3ccccc3c(=O)[nH]2)cc1OC,17.8% (inactive),–
O=C(Nc1ccccc1Cl)N1CCC(CN2CCCC2)CC1,-25.7% (inactive),–
SCc1nc2ccc(Cl)cc2[nH]1,37.3% (inactive),–
Cn1c(=O)nc2n(-c3ccc(Br)cc3)c3cccc(Cl)c3cc-2c1=O,9.36% (inactive),–
CCOc1ccc(-c2cc3nc(C4CCN(C(=O)OC(C)(C)C)CC4)c(C(=O)Nc4cccc(CC)c4)cn3n2)cc1,31% (inactive),–
Cc1cc(F)ccc1NS(=O)(=O)c1ccc(-n2cccn2)cc1,1.94% (inactive),–
Cc1ccc(CN2C(=O)SC(Nc3ccccc3)C2=O)cc1 (configuration not stated),-9.14% (inactive),–
Cc1ccc(C(=O)NNc2ncnc3ccccc23)cc1,-4.31% (inactive),–
COc1ccc(S(=O)(=O)Nc2cccc3cccnc23)c(N)c1,13.3% (inactive),–
O=C1CCCc2cc(S(=O)(=O)N3CCCC(C(=O)NCc4ccccc4)C3)ccc2N1 (configuration not stated),4.68% (inactive),–
